Laboratory results reported in ChEMBL document CHEMBL1961873, “Compounds: GSK PKIS; Assays: Nanosyn kinase panel” (2012).

How the values were obtained:
[1] = tested on: Epidermal growth factor receptor (Homo sapiens), P00533 [T790M]; details: at 1 µM
[2] = tested on: Epidermal growth factor receptor (Homo sapiens), P00533 [L858R,T790M]; details: at 0.1 µM
[3] = tested on: Epidermal growth factor receptor (Homo sapiens), P00533 [L858R,T790M]; details: at 1 µM
[4] = target: Ephrin type-A receptor 2 (Homo sapiens) (UniProt P29317); details: at 0.1 µM
Sequence of Ephrin type-A receptor 2 (Homo sapiens) (P29317 whole entry): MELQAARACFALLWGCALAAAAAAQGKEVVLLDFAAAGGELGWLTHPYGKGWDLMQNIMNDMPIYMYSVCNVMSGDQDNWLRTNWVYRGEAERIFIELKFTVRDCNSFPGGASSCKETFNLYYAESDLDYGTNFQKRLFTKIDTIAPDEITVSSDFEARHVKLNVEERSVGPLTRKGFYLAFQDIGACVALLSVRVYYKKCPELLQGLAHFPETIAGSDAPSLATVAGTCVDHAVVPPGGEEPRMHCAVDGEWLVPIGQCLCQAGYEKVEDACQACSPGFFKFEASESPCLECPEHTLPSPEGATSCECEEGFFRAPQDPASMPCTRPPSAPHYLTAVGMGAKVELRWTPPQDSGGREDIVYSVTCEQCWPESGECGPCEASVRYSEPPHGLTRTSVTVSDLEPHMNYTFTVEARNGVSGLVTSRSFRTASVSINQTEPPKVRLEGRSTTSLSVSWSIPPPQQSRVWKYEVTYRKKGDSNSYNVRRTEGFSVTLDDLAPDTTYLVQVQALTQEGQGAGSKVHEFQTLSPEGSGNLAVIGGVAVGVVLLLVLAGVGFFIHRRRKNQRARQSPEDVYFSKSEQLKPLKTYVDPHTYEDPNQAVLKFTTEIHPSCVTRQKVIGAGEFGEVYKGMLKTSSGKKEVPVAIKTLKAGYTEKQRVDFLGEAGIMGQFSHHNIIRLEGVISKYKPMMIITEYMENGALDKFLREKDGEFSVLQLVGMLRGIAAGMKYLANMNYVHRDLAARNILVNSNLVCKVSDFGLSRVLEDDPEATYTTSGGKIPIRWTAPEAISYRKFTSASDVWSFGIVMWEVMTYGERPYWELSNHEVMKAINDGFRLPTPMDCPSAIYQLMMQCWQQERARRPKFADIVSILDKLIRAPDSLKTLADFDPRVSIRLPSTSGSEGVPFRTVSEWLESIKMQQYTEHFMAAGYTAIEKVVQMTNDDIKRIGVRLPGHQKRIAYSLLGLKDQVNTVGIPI

[5] = target: Ephrin type-A receptor 2 (Homo sapiens) (UniProt P29317); details: at 1 µM
[6] = target: T1, Ephrin type-A receptor 3 (Homo sapiens) (UniProt P29320); details: at 0.1 µM
T1 sequence (whole entry): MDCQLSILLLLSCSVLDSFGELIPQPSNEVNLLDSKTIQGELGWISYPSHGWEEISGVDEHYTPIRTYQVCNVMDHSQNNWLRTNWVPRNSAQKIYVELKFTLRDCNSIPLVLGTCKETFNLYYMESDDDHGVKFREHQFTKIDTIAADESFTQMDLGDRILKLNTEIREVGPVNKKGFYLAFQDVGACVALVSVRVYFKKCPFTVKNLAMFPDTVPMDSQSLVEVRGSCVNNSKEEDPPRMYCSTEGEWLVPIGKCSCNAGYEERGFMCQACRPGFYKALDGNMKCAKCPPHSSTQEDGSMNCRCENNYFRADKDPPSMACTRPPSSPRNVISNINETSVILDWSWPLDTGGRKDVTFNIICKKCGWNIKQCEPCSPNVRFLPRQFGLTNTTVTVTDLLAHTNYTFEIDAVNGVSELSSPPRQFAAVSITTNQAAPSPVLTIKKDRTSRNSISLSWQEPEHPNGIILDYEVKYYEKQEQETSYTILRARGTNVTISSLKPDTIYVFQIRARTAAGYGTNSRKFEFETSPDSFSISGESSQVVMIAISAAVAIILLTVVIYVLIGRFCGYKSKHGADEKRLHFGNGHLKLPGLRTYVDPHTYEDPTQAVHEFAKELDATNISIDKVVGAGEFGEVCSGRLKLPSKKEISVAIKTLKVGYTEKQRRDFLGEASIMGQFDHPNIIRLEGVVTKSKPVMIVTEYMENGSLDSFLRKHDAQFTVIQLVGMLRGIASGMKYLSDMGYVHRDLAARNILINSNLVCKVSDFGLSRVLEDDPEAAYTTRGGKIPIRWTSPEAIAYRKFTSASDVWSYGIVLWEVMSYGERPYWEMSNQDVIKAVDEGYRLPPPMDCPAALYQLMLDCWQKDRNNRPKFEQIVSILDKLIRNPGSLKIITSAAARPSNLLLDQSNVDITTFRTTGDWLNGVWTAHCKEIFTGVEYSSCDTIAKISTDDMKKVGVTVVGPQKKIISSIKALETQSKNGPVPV

[7] = target: T1, Ephrin type-A receptor 3 (Homo sapiens); details: at 1 µM
[8] = target: Ephrin type-A receptor 4 (Homo sapiens) (UniProt P54764); details: at 0.1 µM
Sequence of Ephrin type-A receptor 4 (Homo sapiens) (P54764 whole entry): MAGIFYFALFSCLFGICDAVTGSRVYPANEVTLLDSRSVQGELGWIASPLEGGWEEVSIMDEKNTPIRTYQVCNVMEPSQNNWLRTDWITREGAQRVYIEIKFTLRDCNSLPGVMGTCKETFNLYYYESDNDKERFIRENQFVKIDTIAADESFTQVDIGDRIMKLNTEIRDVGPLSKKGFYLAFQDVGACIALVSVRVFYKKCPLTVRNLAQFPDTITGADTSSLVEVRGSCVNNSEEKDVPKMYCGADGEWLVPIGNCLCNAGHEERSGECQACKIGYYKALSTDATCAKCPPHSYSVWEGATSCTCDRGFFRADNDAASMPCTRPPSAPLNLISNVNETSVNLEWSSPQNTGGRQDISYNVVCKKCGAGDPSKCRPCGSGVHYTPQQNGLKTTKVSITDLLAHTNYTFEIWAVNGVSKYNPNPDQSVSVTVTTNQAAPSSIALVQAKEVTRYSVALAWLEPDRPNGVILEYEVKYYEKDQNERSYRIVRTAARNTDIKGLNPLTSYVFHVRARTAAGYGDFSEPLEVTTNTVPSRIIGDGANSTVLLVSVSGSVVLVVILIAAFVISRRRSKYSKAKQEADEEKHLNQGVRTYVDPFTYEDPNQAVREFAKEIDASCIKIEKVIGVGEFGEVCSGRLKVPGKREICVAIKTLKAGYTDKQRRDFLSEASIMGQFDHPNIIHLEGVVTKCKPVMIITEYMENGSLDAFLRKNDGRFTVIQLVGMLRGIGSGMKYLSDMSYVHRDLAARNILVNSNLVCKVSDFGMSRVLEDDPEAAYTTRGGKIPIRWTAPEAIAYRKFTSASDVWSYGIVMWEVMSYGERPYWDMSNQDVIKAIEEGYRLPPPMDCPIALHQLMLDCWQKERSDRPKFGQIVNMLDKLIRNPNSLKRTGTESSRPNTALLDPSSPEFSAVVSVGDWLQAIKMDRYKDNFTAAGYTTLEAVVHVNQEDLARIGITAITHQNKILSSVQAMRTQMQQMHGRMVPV

[9] = target: Ephrin type-A receptor 4 (Homo sapiens) (UniProt P54764); details: at 1 µM
[10] = target: T2, Ephrin type-B receptor 2 (Homo sapiens) (UniProt P29323); details: at 0.1 µM
T2 sequence (whole entry): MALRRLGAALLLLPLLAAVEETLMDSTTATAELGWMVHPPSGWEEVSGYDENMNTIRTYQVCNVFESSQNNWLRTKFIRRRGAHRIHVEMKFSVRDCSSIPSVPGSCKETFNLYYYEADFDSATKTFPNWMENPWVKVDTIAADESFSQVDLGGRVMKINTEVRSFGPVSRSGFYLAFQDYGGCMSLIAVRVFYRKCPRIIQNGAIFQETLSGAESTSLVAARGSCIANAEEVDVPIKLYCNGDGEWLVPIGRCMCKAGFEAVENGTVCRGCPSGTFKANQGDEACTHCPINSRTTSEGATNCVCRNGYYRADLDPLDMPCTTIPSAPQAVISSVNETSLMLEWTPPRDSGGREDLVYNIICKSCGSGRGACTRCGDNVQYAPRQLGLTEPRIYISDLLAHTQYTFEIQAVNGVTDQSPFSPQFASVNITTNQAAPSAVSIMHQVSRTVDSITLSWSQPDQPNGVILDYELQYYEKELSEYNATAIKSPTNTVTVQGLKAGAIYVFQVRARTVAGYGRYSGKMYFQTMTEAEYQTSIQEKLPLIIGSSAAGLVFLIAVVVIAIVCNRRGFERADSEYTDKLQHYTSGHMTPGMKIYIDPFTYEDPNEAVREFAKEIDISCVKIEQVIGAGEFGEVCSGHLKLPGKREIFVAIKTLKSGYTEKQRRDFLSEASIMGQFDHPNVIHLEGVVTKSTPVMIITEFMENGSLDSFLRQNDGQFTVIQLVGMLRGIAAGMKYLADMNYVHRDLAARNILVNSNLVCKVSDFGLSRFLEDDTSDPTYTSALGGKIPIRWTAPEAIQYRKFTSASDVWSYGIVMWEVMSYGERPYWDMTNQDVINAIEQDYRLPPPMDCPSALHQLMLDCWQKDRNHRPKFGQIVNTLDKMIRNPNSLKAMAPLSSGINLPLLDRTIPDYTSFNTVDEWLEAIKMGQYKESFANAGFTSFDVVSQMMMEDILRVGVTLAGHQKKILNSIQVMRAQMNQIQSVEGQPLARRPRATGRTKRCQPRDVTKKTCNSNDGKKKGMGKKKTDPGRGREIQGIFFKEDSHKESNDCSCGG

[11] = target: T2, Ephrin type-B receptor 2 (Homo sapiens); details: at 1 µM
[12] = target: T3, Ephrin type-B receptor 3 (Homo sapiens) (UniProt P54753); details: at 0.1 µM
T3 sequence (whole entry): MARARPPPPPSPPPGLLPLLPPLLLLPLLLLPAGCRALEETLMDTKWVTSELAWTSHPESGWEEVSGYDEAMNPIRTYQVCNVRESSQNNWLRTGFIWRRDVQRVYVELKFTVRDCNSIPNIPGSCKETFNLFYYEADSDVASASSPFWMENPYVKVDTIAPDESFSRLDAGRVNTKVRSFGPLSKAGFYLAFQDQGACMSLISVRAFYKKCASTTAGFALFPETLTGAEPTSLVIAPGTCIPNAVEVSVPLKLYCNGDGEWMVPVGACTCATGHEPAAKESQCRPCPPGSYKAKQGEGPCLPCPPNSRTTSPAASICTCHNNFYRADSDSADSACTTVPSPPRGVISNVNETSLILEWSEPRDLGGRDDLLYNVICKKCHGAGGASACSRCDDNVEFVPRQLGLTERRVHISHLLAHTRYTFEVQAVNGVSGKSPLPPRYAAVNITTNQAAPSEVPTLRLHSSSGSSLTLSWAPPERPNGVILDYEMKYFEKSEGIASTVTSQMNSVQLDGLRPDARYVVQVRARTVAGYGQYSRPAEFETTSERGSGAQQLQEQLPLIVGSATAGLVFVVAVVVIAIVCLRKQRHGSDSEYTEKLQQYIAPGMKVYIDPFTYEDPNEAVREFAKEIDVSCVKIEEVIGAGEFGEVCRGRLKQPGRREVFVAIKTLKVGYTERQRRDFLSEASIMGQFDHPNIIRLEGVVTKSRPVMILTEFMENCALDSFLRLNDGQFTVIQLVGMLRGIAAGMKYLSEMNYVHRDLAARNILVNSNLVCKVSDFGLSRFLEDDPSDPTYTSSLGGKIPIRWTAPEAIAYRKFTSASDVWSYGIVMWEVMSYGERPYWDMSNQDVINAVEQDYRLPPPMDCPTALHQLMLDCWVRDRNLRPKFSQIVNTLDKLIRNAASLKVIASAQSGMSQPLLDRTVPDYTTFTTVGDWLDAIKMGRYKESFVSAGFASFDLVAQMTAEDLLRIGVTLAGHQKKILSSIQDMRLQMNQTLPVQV

[13] = target: T3, Ephrin type-B receptor 3 (Homo sapiens); details: at 1 µM
[14] = target: T4, Ephrin type-B receptor 4 (Homo sapiens) (UniProt P54760); details: at 0.1 µM
T4 sequence (whole entry): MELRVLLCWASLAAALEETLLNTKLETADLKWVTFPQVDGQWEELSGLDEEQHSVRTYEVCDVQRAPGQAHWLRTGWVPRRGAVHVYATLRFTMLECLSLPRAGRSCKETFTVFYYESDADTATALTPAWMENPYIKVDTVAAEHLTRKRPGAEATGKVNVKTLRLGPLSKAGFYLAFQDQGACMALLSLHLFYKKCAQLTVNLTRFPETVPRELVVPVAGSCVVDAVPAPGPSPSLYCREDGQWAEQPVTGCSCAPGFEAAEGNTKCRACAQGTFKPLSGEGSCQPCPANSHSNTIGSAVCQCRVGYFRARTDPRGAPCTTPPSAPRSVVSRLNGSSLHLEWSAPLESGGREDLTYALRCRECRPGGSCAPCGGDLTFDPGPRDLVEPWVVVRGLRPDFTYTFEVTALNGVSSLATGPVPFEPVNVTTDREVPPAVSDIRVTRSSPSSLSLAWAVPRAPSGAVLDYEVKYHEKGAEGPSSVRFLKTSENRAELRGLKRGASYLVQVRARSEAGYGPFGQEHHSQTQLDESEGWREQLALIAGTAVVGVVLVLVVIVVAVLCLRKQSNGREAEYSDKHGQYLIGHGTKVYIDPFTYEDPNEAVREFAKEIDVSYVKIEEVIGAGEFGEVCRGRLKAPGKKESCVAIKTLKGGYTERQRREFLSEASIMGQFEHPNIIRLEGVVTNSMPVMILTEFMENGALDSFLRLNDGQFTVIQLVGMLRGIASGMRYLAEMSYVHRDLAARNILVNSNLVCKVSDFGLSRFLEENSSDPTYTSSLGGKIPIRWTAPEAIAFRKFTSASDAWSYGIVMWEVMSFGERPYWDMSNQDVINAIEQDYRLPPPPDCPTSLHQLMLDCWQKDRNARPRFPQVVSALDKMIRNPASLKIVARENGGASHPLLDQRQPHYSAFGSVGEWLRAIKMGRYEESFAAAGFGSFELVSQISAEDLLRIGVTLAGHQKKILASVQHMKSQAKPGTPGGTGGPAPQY

[15] = target: T4, Ephrin type-B receptor 4 (Homo sapiens); details: at 1 µM
[16] = target: Receptor tyrosine-protein kinase erbB-2 (Homo sapiens) (UniProt P04626); details: at 0.1 µM
[17] = target: Receptor tyrosine-protein kinase erbB-2 (Homo sapiens) (UniProt P04626); details: at 1 µM
[18] = target: Receptor tyrosine-protein kinase erbB-4 (Homo sapiens) (UniProt Q15303); details: at 0.1 µM
[19] = target: Receptor tyrosine-protein kinase erbB-4 (Homo sapiens) (UniProt Q15303); details: at 1 µM
[20] = target: Tyrosine-protein kinase Fer (Homo sapiens) (UniProt P16591); details: at 0.1 µM;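 further: reported figures are averaged percent inhibition of FER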

Sequence of Epidermal growth factor receptor (Homo sapiens), P00533 [T790M] (P00533 whole entry T790M): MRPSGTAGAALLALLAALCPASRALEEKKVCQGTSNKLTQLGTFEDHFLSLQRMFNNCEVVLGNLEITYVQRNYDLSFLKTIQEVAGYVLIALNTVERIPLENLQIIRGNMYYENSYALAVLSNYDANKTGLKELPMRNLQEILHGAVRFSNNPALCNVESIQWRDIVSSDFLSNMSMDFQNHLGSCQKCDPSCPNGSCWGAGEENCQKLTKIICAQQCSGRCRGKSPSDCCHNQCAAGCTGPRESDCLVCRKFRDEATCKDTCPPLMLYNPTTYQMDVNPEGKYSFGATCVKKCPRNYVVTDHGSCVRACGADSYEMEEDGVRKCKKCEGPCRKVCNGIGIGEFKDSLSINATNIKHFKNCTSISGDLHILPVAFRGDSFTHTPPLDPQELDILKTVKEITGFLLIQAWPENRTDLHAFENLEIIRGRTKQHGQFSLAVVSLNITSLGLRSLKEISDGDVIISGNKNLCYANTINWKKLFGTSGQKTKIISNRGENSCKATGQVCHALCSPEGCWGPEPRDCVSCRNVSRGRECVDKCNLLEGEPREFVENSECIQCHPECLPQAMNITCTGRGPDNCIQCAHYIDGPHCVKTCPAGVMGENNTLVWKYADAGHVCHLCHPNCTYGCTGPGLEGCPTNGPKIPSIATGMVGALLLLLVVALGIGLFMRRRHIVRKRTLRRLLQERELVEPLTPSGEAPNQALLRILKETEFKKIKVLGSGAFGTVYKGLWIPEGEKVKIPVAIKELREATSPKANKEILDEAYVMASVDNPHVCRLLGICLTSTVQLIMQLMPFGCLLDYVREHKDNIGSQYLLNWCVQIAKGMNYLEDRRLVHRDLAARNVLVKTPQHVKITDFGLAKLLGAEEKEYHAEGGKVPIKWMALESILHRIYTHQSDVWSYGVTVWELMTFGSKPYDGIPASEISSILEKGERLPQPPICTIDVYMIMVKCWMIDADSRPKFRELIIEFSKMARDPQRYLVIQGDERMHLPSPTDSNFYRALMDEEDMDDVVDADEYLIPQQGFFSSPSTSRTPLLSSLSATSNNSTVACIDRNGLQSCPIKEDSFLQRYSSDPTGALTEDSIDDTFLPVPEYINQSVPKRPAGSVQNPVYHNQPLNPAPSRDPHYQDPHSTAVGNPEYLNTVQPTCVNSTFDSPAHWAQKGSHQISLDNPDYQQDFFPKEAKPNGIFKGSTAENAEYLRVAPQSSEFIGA
Sequence of Epidermal growth factor receptor (Homo sapiens), P00533 [L858R,T790M] (P00533 whole entry T790M/L858R, looked up): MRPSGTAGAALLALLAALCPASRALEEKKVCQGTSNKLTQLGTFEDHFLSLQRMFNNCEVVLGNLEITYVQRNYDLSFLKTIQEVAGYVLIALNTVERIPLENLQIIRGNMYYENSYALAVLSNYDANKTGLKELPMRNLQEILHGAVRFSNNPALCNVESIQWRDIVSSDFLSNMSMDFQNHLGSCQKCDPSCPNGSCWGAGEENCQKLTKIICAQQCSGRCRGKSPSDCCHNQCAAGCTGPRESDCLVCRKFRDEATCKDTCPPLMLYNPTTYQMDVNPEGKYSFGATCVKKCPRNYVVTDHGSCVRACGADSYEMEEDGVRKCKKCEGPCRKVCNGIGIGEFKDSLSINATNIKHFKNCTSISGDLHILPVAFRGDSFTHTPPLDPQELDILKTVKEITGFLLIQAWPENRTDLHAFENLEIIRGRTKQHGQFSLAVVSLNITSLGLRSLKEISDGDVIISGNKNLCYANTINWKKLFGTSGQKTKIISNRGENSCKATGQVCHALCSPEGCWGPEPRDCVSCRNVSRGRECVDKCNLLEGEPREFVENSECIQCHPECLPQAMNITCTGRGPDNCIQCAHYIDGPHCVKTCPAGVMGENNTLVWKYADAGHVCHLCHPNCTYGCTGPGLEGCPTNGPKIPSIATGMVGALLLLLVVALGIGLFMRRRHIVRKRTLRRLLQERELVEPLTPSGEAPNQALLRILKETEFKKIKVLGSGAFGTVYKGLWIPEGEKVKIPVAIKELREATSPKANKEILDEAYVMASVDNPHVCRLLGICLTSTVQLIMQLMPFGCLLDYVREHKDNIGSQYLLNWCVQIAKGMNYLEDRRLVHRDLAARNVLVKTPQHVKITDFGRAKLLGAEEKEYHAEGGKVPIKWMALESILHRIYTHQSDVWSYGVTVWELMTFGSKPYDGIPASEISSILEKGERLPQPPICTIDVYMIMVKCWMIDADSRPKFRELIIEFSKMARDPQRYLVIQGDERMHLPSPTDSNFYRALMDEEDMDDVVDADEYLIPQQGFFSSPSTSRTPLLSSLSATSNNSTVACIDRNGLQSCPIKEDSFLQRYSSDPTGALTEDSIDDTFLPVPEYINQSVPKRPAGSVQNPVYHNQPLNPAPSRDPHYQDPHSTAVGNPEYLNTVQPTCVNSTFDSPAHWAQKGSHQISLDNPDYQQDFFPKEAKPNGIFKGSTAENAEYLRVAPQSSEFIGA

Row | SMILES | inhibition [1] [%] | inhibition [2] [%] | inhibition [3] [%] | inhibition [4] [%] | inhibition [5] [%] | inhibition [6] [%] | inhibition [7] [%] | inhibition [8] [%] | inhibition [9] [%] | inhibition [10] [%] | inhibition [11] [%] | inhibition [12] [%] | inhibition [13] [%] | inhibition [14] [%] | inhibition [15] [%] | inhibition [16] [%] | inhibition [17] [%] | inhibition [18] [%] | inhibition [19] [%] | inhibition [20] [%]
1 | CCc1ccc(Oc2nccc(-c3c(-c4ccc(F)cc4)ncn3C3CCNCC3)n2)cc1 | 4.64 | 0.15 | 8.07 | 0.72 | -0.17 | 4.68 | 4.67 | 9.41 | 10.6 | 4.76 | 9.06 | 4.55 | 4.56 | 1.97 | 3.15 | 1.55 | 7.71 | 7.62 | 11.6 | -1.66
2 | Fc1ccc(-c2c(-c3ccncc3)nc3n2CCS3)cc1 | 1.49 | 2.41 | 2.54 | -5.85 | -4.53 | -0.6 | 0.35 | 6.26 | 8.11 | 1.66 | 6.7 | 1.23 | 1.23 | -4.56 | -2.17 | 1.03 | 0.17 | 2.91 | 4.97 | 0.77
3 | CN(c1ccc(NC(=O)Nc2c(Cl)cccc2Cl)cc1)c1ccnc(Nc2cccc(CS(C)(=O)=O)c2)n1 | 2.21 | 2.48 | 3.18 | 3.5 | 7.74 | 7.33 | 7.13 | 10.6 | 33.8 | 4.12 | 27.3 | 2.02 | 4.62 | 2.86 | 8.72 | 1.88 | 7.2 | 11.2 | 17.1 | 51.9
4 | CN(C)CCOc1ccc(-c2cc(-c3ccc4c(c3)CCC4=NO)c(-c3ccncc3)o2)cc1 | 0.59 | -2.24 | -0.02 | -1.99 | -3.05 | 0.49 | -1.83 | -1.28 | 0.81 | -5.39 | 6.81 | -0.49 | 5.63 | 0.06 | 1.37 | 3.66 | 5.12 | 1.69 | 13 | -1.17
5 | O=C1Nc2ccc(I)cc2C1=Cc1cc(Br)c(O)c(Br)c1 | 1.77 | -1.49 | -1.12 | 1.35 | 1.12 | 1.79 | 4.64 | 7.31 | 9.77 | 5.47 | 6.84 | 0.93 | 5.23 | 5.1 | 4.33 | 3.38 | 2.46 | 5.63 | 10.5 | -1.96
6 | COc1cc(N2CCN(C(C)C)CC2)ccc1Nc1nc(Nc2ccc(F)cc2C(=O)NC[C@@H](O)CO)c2cc[nH]c2n1 | 25.8 | 11.9 | 60.2 | -2.5 | -3.57 | 0.19 | -0.58 | 9.3 | 12.5 | 3.1 | 6.9 | 0.85 | -0.23 | -2.73 | -3.91 | 3.24 | 10.5 | 9.31 | 15.7 | 17.7
